Inconclusive results are not listed. Activity calls are given as the source filed them. Calls follow the shape of the dose curve; as a rule, active = well fitted curve in the direction sought with a large enough effect in the repeat runs; inconclusive = weak or mixed curves; inactive = no such curve, though single readings can be large; an effect the other way counts as inactive or inconclusive.
Tests used:
[1] = qHTS RealTime-Glo MT Cell Viability Assay in HEK293 cells - 16 hour (AID 1224872); also: top concentration of the series differs between compounds; nearly all actives have a fitted effect of over 50% in size
Outline: (§1)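 Tox21 10K qHTS, HEK293, 600 cells/well, RealTime-Glo reagent co-dispensed with cells; 5 h preincubation, compound by pintool, 37 C, luminescence at 0–40 h.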

[2] = qHTS RealTime-Glo MT Cell Viability Assay in HepG2 cells - 8 hour (AID 1224873); also: nearly all actives have a fitted effect of over 55% in size
Outline: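 HepG2 cells (600/well) mixed with RealTime-Glo MT reagent, settled 5 h at 37 C/5% CO2 before compound addition. Nonlytic NanoLuc luminescence from viable-cell prosubstrate reduction read repeatedly during 40 h treatment at 37 C.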

[3] = qHTS RealTime-Glo MT Cell Viability Assay in HEK293 cells - 40 hour (AID 1224874); conditions: RealTime-Glo luminescence; max response: stronger effect = lower value; also: nearly all actives have a fitted effect of over 50% in size
Outline: (§2)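 Real-time viability in HEK293: signal arises when living cells convert a prosubstrate for NanoLuc in the medium, so luminescence tracks viable cell number. Compound (23 nL, DMSO) added 5 h post-seeding; kinetic reads at 0–40 h, 37 C.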

[4] = A CellTox Green Cytotoxicity Assay to monitor cytotoxicity in HEK293 cells - 24 hour (AID 1224875); also: series mostly up to about 77 µM; nearly all actives have a fitted effect of over 45% in size
Outline: (§3)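 Cells (HEK293, 600/well) and dye reagent are dispensed together. After 5 h at 37 C, 23 nL compound is pinned in. Plates stay at 37 C for 40 h with fluorescence read at 0h, 8h, 16h, 24h, 32h and 40h.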

[5] = A CellTox Green Cytotoxicity Assay to monitor cytotoxicity in HepG2 cells - 16 hour (AID 1224876); also: nearly all actives have a fitted effect of over 45% in size
Outline: (§4)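 Cells and non-lytic dye reagent are dispensed together (600 HepG2 cells/well) and incubated 5 h before DMSO compound transfer. Kinetic fluorescence is then recorded in the same wells during 40 h at 37 C.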

[6] = qHTS RealTime-Glo MT Cell Viability Assay in HepG2 cells - 32 hour (AID 1224877); also: nearly all actives have a fitted effect of over 55% in size
Outline: (§5)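 Cells + NanoLuc/prosubstrate dispensed (600 cells/well) → 5 h at 37 C/5% CO2 → compounds in DMSO transferred → 40 h incubation at 37 C, luminescence read at 0, 8, 16, 24, 32, 40 h.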

[7] = A CellTox Green Cytotoxicity Assay to monitor cytotoxicity in HepG2 cells - 24 hour (AID 1224878); also: nearly all actives have a fitted effect of over 45% in size
Outline: as §4

[8] = A CellTox Green Cytotoxicity Assay to monitor cytotoxicity in HepG2 cells - 40 hour (AID 1224879); also: nearly all actives have a fitted effect of over 40% in size
Outline: as §4

[9] = qHTS RealTime-Glo MT Cell Viability Assay in HEK293 cells - 0 hour (AID 1224880); also: top concentration of the series differs between compounds; nearly all actives have a fitted effect of over 45% in size
Outline: as §2

[10] = A CellTox Green Cytotoxicity Assay to monitor cytotoxicity in HEK293 cells - 32 hour (AID 1224881); also: nearly all actives have a fitted effect of over 40% in size
Outline: as §3

[11] = A CellTox Green Cytotoxicity Assay to monitor cytotoxicity in HepG2 cells - 0 hour (AID 1224882); also: nearly all actives have a fitted effect of over 35% in size
Outline: as §4

[12] = A CellTox Green Cytotoxicity Assay to monitor cytotoxicity in HepG2 cells - 32 hour (AID 1224883); also: nearly all actives have a fitted effect of over 50% in size
Outline: as §4

[13] = A CellTox Green Cytotoxicity Assay to monitor cytotoxicity in HEK293 cells - 8 hour (AID 1224884); also: nearly all actives have a fitted effect of over 35% in size
Outline: as §3

[14] = qHTS RealTime-Glo MT Cell Viability Assay in HepG2 cells - 16 hour (AID 1224885); also: nearly all actives have a fitted effect of over 50% in size
Outline: as §5

[15] = qHTS RealTime-Glo MT Cell Viability Assay in HEK293 cells - 24 hour (AID 1224886)
Outline: as §1

[16] = qHTS RealTime-Glo MT Cell Viability Assay in HEK293 cells - 8 hour (AID 1224887)
Outline: as §2

[17] = A CellTox Green Cytotoxicity Assay to monitor cytotoxicity in HEK293 cells - 16 hour (AID 1224888); also: nearly all actives have a fitted effect of over 35% in size
Outline: as §3

[18] = qHTS RealTime-Glo MT Cell Viability Assay in HepG2 cells - 0 hour (AID 1224889); also: nearly all actives have a fitted effect of over 50% in size
Outline: as §5

[19] = A CellTox Green Cytotoxicity Assay to monitor cytotoxicity in HepG2 cells - 8 hour (AID 1224890); also: nearly all actives have a fitted effect of over 45% in size
Outline: as §4

[20] = qHTS assay to identify small molecule antagonists of the estrogen receptor alpha (ER-alpha) signaling pathway using the BG1 cell line in the presence of 0.1 nM 17-beta-estradiol - cell viability counter screen (AID 1259241); also: nearly all actives have a fitted effect of over 40% in size
Outline: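 Live-cell protease activity (CellTiter-Fluor fluorescence, 30 min) was read in the same wells after VM7Luc4E2 cells had been exposed to compounds with 0.1 nM 17beta-estradiol for 22 hr at 37C.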
% is scaled to controls: 0 for no effect and ±100 for the full control effect.

CC(C)C(C)(N)C#N (centres undefined)
inactive: Potency [1] | outcome [2] | max response [3] -5.83% | Potency [4] | Potency [5] | Potency [6] | Potency [7] | Potency [8] | outcome [9] | Potency [10] | outcome [11] | Potency [12] | Potency [13] | Potency [14] | Potency [15] | Potency [16] | Potency [17] | outcome [18] | Potency [19] | outcome [20]

Cc1cc(OC(=O)N(C)C)nn1C(=O)N(C)C
inactive: Potency [1] | outcome [2] | max response [3] 2% | Potency [4] | Potency [5] | Potency [6] | Potency [7] | Potency [8] | outcome [9] | Potency [10] | outcome [11] | Potency [12] | Potency [13] | Potency [14] | Potency [15] | Potency [16] | Potency [17] | outcome [18] | Potency [19]

CNC(=O)NC(O)C(Cl)(Cl)Cl (centres undefined)
inactive: Potency [1] | outcome [2] | max response [3] 9.22% | Potency [4] | Potency [5] | Potency [6] | Potency [7] | Potency [8] | outcome [9] | Potency [10] | outcome [11] | Potency [12] | Potency [13] | Potency [14] | Potency [15] | Potency [16] | Potency [17] | outcome [18] | outcome [20]

N[C@@H](Cc1ccc(Oc2cc(I)c(O)c(I)c2)c(I)c1)C(=O)O
inactive: Potency [1] | outcome [2] | max response [3] 5.88% | Potency [4] | Potency [5] | Potency [6] | Potency [7] | Potency [8] | outcome [9] | Potency [10] | outcome [11] | Potency [12] | Potency [13] | Potency [14] | Potency [15] | Potency [16] | Potency [17] | outcome [18] | Potency [19] | outcome [20]

CC(C)(C)C(=O)C(Cl)Cl
inactive: Potency [1] | outcome [2] | max response [3] -2.49% | Potency [4] | Potency [5] | Potency [6] | Potency [7] | Potency [8] | outcome [9] | Potency [10] | outcome [11] | Potency [12] | Potency [13] | Potency [14] | Potency [15] | Potency [16] | Potency [17] | outcome [18] | Potency [19] | outcome [20]

O=C(NC(=O)c1c(F)cccc1F)Nc1cc(Cl)c(F)c(Cl)c1F
inactive: Potency [1] | outcome [2] | max response [3] -0.171% | Potency [4] | Potency [5] | Potency [6] | Potency [7] | Potency [8] | outcome [9] | Potency [10] | outcome [11] | Potency [12] | Potency [13] | Potency [14] | Potency [15] | Potency [16] | Potency [17] | outcome [18] | Potency [19]

COc1ccc(CN2CCNCC2)c(OC)c1OC
inactive: Potency [1] | outcome [2] | max response [3] 5.58% | Potency [4] | Potency [5] | Potency [6] | Potency [7] | Potency [8] | outcome [9] | Potency [10] | outcome [11] | Potency [12] | Potency [13] | Potency [14] | Potency [15] | Potency [16] | Potency [17] | outcome [18] | Potency [19] | outcome [20]

C=C(Cl)CCl
inactive: Potency [1] | outcome [2] | max response [3] -1.15% | Potency [4] | Potency [5] | Potency [6] | Potency [7] | Potency [8] | outcome [9] | Potency [10] | outcome [11] | Potency [12] | Potency [13] | Potency [14] | Potency [15] | Potency [17] | outcome [18] | Potency [19] | outcome [20]

CCCCOC(C)=O
inactive: Potency [1] | outcome [2] | max response [3] 8.22% | Potency [4] | Potency [5] | Potency [6] | Potency [7] | Potency [8] | outcome [9] | Potency [10] | outcome [11] | Potency [12] | Potency [13] | Potency [15] | Potency [16] | Potency [17] | outcome [18] | Potency [19] | outcome [20]

CCCOC(=O)c1cncn1C(C)c1ccccc1 (centres undefined)
inactive: Potency [1] | outcome [2] | max response [3] -0.62% | Potency [4] | Potency [5] | Potency [6] | Potency [7] | Potency [8] | outcome [9] | Potency [10] | outcome [11] | Potency [12] | Potency [13] | Potency [16] | Potency [17] | outcome [18] | Potency [19] | outcome [20]

CN1C(=O)COc2c(C(=O)NC3CN4CCC3CC4)cc(Cl)cc21 (centres undefined)
inactive: Potency [1] | outcome [2] | max response [3] 3.5% | Potency [4] | Potency [5] | Potency [6] | Potency [7] | Potency [8] | outcome [9] | Potency [10] | outcome [11] | Potency [12] | Potency [13] | Potency [14] | Potency [15] | Potency [17] | outcome [18] | Potency [19] | outcome [20]

CC[C@H](N)c1ccccc1
inactive: Potency [1] | outcome [2] | max response [3] 5.02% | Potency [4] | Potency [5] | Potency [6] | Potency [7] | Potency [8] | outcome [9] | Potency [10] | outcome [11] | Potency [12] | Potency [13] | Potency [14] | Potency [15] | Potency [17] | outcome [18] | Potency [19] | outcome [20]

CC(C)c1ccc(O)cc1
inactive: Potency [1] | outcome [2] | max response [3] 0.569% | Potency [4] | Potency [5] | Potency [6] | Potency [7] | Potency [8] | outcome [9] | Potency [10] | outcome [11] | Potency [12] | Potency [13] | Potency [15] | Potency [16] | Potency [17] | outcome [18] | Potency [19] | outcome [20]

COC[C@@H](NC(C)=O)C(=O)NCc1ccccc1
inactive: Potency [1] | outcome [2] | max response [3] 5.22% | Potency [4] | Potency [5] | Potency [6] | Potency [7] | Potency [8] | outcome [9] | Potency [10] | outcome [11] | Potency [12] | Potency [13] | Potency [14] | Potency [15] | Potency [17] | outcome [18] | Potency [19] | outcome [20]

Reference: PubChem BioAssay (Tox21)
